Results as given in PubChem BioAssay (NCI).
About 79,000 compounds went through this panel and 15% of them were active in at least one assay; those are over-represented in the sample as a whole. Active and inactive are the calls of the source. Cut-off read from the data, not from the text of the source: active = growth inhibition above about 70%; inactive = the rest.

Legend:
[1] = NCI Yeast Anticancer Drug Screen. Data for the rad52 strain (AID 147);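 note: 0% = growth of vehicle-treated control cultures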; settings: S. cerevisiae rad52 mutant growth inhibition, active compounds read high
How it was run: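 Yeast strain carrying a DNA damage repair alteration was exposed to test compounds. Growth inhibition was measured relative to vehicle-treated controls.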

[2] = NCI Yeast Anticancer Drug Screen. Data for the wt1 strain (AID 149);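 note: 0% = growth of vehicle-treated wt1 cultures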; settings: S. cerevisiae wt1 strain (SPY 50644) growth inhibition, active compounds read high
How it was run: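 Measured: growth of wt1 yeast under compound versus vehicle treatment, reported as inhibition.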

[3] = NCI Yeast Anticancer Drug Screen. Data for the rad50EPP+ strain (AID 151);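 note: 0% = growth of vehicle-treated control cultures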; settings: S. cerevisiae rad50 mutant strain, active compounds read high
How it was run: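 Yeast strain carrying rad50 alteration (rad50EPP+) exposed to compounds; growth inhibition measured relative to vehicle-treated controls.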

[4] = NCI Yeast Anticancer Drug Screen. Data for the mgt1 strain (AID 153); settings: S. cerevisiae mgt1 mutant growth inhibition, active compounds read high
How it was run: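 Yeast mgt1 strain (DNA repair/cell-cycle alteration panel) exposed to compounds; growth inhibition measured relative to vehicle-treated controls.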

[5] = NCI Yeast Anticancer Drug Screen. Data for the rad50 strain (AID 155);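 note: 0% = growth of vehicle-only cultures of the same strain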; settings: S. cerevisiae rad50 strain growth inhibition, active compounds read high
How it was run: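 Growth of the mutant yeast was measured after compound exposure and referenced to vehicle-treated cultures.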

[6] = NCI Yeast Anticancer Drug Screen. Data for the mec2-1 strain (AID 157); settings: S. cerevisiae mec2-1 strain, active compounds read high
How it was run: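 mec2-1 yeast strain, carrying an alteration in DNA damage repair or cell cycle control, was exposed to compounds; growth inhibition was measured relative to vehicle-treated controls.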

[7] = NCI Yeast Anticancer Drug Screen. Data for the rad14 strain (AID 159);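 note: 0% = growth of vehicle-treated control cultures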; settings: S. cerevisiae rad14 strain growth inhibition, active compounds read high
How it was run: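 Here, inhibition of yeast growth was measured after compound exposure, using a strain with a genetic defect in DNA damage repair and vehicle-treated cultures as the reference.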

[8] = NCI Yeast Anticancer Drug Screen. Data for the sgs1 mgt1 strain (AID 161);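 note: 0% = growth of cultures given vehicle only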; settings: S. cerevisiae sgs1 mgt1 strain, active compounds read high
How it was run: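 Percent growth inhibition was derived by comparing compound-exposed mutant yeast with vehicle-exposed cultures. The strain carries alterations in DNA damage repair.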

[9] = NCI Yeast Anticancer Drug Screen. Data for the CLN2oe strain (AID 163);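 note: 0% = growth of vehicle-only control cultures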; settings: S. cerevisiae CLN2oe strain, active compounds read high
How it was run: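 Yeast cells carrying a defined cell-cycle control alteration were exposed to test compounds. Growth inhibition was scored against vehicle-treated control cultures.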

[10] = NCI Yeast Anticancer Drug Screen. Data for the cln2 rad14 strain (AID 165);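 note: 0% = growth equal to vehicle treated cultures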; settings: S. cerevisiae cln2 rad14 strain, active compounds read high
How it was run: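 Yeast carrying cln2 and rad14 alterations (cell cycle control and DNA damage repair) were exposed to compounds. Growth inhibition was measured against vehicle-treated controls.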

[11] = NCI Yeast Anticancer Drug Screen. Data for the bub3 strain (AID 167); settings: S. cerevisiae bub3 mutant strain, active compounds read high
How it was run: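 Whole-cell yeast assay. The mutant strain was incubated with compounds, and growth inhibition was determined by comparison with vehicle-treated cells.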

[12] = NCI Yeast Anticancer Drug Screen. Data for the wt2 strain (AID 169);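 note: 0% = growth of vehicle-treated yeast cultures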; settings: S. cerevisiae wt2 strain growth inhibition, active compounds read high
How it was run: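 Yeast cells were exposed to test compounds, and growth inhibition was measured relative to vehicle-treated controls.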

[13] = NCI Yeast Anticancer Drug Screen. Data for the mlh1 strain (AID 171);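 note: 0% = growth of vehicle-treated control cultures of the same strain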; settings: S. cerevisiae mlh1 strain growth inhibition, active compounds read high
How it was run: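 Yeast carrying a defined genetic alteration in DNA damage repair or cell cycle control were exposed to test compounds. Growth inhibition was measured relative to vehicle-treated controls.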

[14] = NCI Yeast Anticancer Drug Screen. Data for the sgs1 strain (AID 173);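 note: 0% = growth of vehicle-only control cultures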; settings: S. cerevisiae sgs1 mutant, active compounds read high
How it was run: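 Yeast mutant strains carrying defined defects in DNA damage repair or cell cycle control were exposed to test compounds. Growth inhibition was scored against vehicle-treated controls.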

[15] = NCI Yeast Anticancer Drug Screen. Data for the mlh1 rad18 strain (AID 175); settings: S. cerevisiae mlh1 rad18 strain growth inhibition, active compounds read high
How it was run: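 Growth inhibition of the yeast strain was measured after compound exposure and expressed relative to vehicle-treated controls. The strain carries defined defects in DNA damage repair.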

[16] = NCI Yeast Anticancer Drug Screen. Data for the rad18 strain (AID 177); settings: S. cerevisiae rad18 mutant growth inhibition, active compounds read high
How it was run: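 Yeast carrying a defined DNA damage repair alteration were exposed to compounds. Growth inhibition was expressed relative to vehicle-treated controls.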

[17] = at 5.0 µM (retest, dose inferred, filed as 0.5)
[18] = at 50.0 µM (retest, dose inferred, filed as 5.0)

Measured: growth inhibition

COc1ccc(/C=C/C(=O)C(C)(C)Br)cc1
active: [1]; at 3.7 µM 89% | [1]; at 11.0 µM 95% | [1]; at 33.0 µM 97% | [1]; at 100.0 µM 98% | [3]; at 1.2 µM 79% | [3]; at 3.7 µM 93% | [3]; at 11.0 µM 96% | [3]; at 33.0 µM 97% | [3]; at 100.0 µM 98% | [4]; at 100.0 µM 71% | [5]; at 3.7 µM 74% | [5]; [17] 75% | [5]; at 11.0 µM 88% | [5]; at 33.0 µM 93% | [5]; [18] 96% | [5]; at 50.0 µM 94.5% | [5]; at 100.0 µM 96% | [6]; at 3.7 µM 71% | [6]; at 11.0 µM 96% | [6]; at 33.0 µM 97% | [6]; [18] 98% | [6]; at 50.0 µM 96.6% | [6]; at 100.0 µM 97% | [7]; at 11.0 µM 93% | [7]; at 33.0 µM 96% | [7]; at 100.0 µM 99% | [8]; [17] 86% | [8]; [18] 97% | [8]; at 50.0 µM 93.7% | [9]; at 100.0 µM 89% | [10]; [18] 92% | [10]; at 50.0 µM 91.5% | [11]; [18] 99% | [11]; at 50.0 µM 73.3% | [11]; at 100.0 µM 82% | [12]; at 100.0 µM 89% | [13]; at 100.0 µM 94% | [14]; at 3.7 µM 87% | [14]; at 11.0 µM 91% | [14]; at 33.0 µM 92% | [14]; at 100.0 µM 95% | [15]; [17] 89% | [15]; [18] 99% | [15]; at 50.0 µM 94.4% | [16]; at 1.2 µM 96% | [16]; at 3.7 µM 97% | [16]; at 11.0 µM 97% | [16]; at 33.0 µM 97% | [16]; at 100.0 µM 98%
inactive: [1]; at 1.2 µM 45% | [2]; at 1.2 µM 4% | [2]; at 3.7 µM 12% | [2]; at 11.0 µM 15% | [2]; at 33.0 µM 19% | [2]; at 100.0 µM 33% | [4]; at 1.2 µM 0% | [4]; at 3.7 µM 9% | [4]; at 11.0 µM 18% | [4]; at 33.0 µM 27% | [5]; at 1.2 µM 41% | [6]; at 1.2 µM 24% | [6]; [17] 11% | [7]; at 1.2 µM 28% | [7]; at 3.7 µM 69% | [9]; at 1.2 µM 0% | [9]; at 3.7 µM 3% | [9]; at 11.0 µM 20% | [9]; at 33.0 µM 36% | [10]; [17] 52% | [11]; at 1.2 µM -9% | [11]; at 3.7 µM -7% | [11]; [17] 26% | [11]; at 11.0 µM 4% | [11]; at 33.0 µM 25% | [12]; at 1.2 µM 2% | [12]; at 3.7 µM 10% | [12]; at 11.0 µM 26% | [12]; at 33.0 µM 37% | [13]; at 1.2 µM 5% | [13]; at 3.7 µM 19% | [13]; at 11.0 µM 33% | [13]; at 33.0 µM 54% | [14]; at 1.2 µM 69%

CCCCCCCCCCCCCCCCCCN(C)CC(COP(=O)([O-])OCC[N+](C)(C)C)OC (stereo unspecified)
inactive: [1]; at 1.2 µM -14% | [1]; at 3.7 µM -24% | [2]; at 1.2 µM 0% | [2]; at 3.7 µM -2% | [3]; at 1.2 µM -4% | [3]; at 3.7 µM 43% | [4]; at 1.2 µM 21% | [4]; at 3.7 µM 32% | [5]; at 1.2 µM 8% | [5]; at 3.7 µM 18% | [5]; [17] 17% | [6]; at 1.2 µM 13% | [6]; at 3.7 µM 18% | [6]; [17] 11% | [7]; at 1.2 µM 2% | [7]; at 3.7 µM 4% | [9]; at 1.2 µM 15% | [9]; at 3.7 µM 6% | [10]; [17] 22% | [11]; at 1.2 µM 9% | [11]; at 3.7 µM -8% | [11]; [17] 33% | [12]; at 1.2 µM -1% | [12]; at 3.7 µM 0% | [12]; at 11.0 µM -17% | [12]; at 33.0 µM 60% | [13]; at 1.2 µM 5% | [13]; at 3.7 µM 11% | [14]; at 1.2 µM -15% | [14]; at 3.7 µM -1% | [15]; [17] 7% | [16]; at 1.2 µM -6% | [16]; at 3.7 µM 11%
active: [1]; at 11.0 µM 97% | [1]; at 33.0 µM 98% | [1]; at 100.0 µM 98% | [2]; at 11.0 µM 97% | [2]; at 33.0 µM 99% | [2]; at 100.0 µM 99% | [3]; at 11.0 µM 98% | [3]; at 33.0 µM 98% | [3]; at 100.0 µM 98% | [4]; at 11.0 µM 97% | [4]; at 33.0 µM 99% | [4]; at 100.0 µM 98% | [5]; at 11.0 µM 98% | [5]; at 33.0 µM 98% | [5]; [18] 98% | [5]; at 50.0 µM 88.2% | [5]; at 100.0 µM 98% | [6]; at 11.0 µM 94% | [6]; at 33.0 µM 99% | [6]; [18] 99% | [6]; at 50.0 µM 93.4% | [6]; at 100.0 µM 99% | [7]; at 11.0 µM 98% | [7]; at 33.0 µM 99% | [7]; at 100.0 µM 99% | [8]; [17] 78% | [8]; [18] 99% | [8]; at 50.0 µM 91.1% | [9]; at 11.0 µM 96% | [9]; at 33.0 µM 98% | [9]; at 100.0 µM 98% | [10]; [18] 98% | [10]; at 50.0 µM 89.8% | [11]; at 11.0 µM 98% | [11]; at 33.0 µM 98% | [11]; [18] 99% | [11]; at 50.0 µM 90% | [11]; at 100.0 µM 98% | [12]; at 100.0 µM 98% | [13]; at 11.0 µM 98% | [13]; at 33.0 µM 99% | [13]; at 100.0 µM 99% | [14]; at 11.0 µM 97% | [14]; at 33.0 µM 99% | [14]; at 100.0 µM 99% | [15]; [18] 98% | [15]; at 50.0 µM 89.5% | [16]; at 11.0 µM 98% | [16]; at 33.0 µM 98% | [16]; at 100.0 µM 98%
